Of roughly 7,900 targets only a part is listed; those with a hit were picked by preference. About 0.6% of all pairs of compound and target were hits.
What follows are targets tested with c1cn2cc(-c3ccc4cn[nH]c4c3)nc(Nc3ccc(N4CCOCC4)cc3)c2n1 [entospletinib] (assay: log2 fold change, soluble protein after heating vs DMSO (PISA); higher = thermal stabilisation; K562 cells, 10 uM, 30 min; active = over 0.2 and 3.5 SD of the protein, either way, in both replicates (recomputed)).
Procedure, shortened: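 Thermal stability values are relative to control samples and come from duplicates. They are expressed as log2 fold changes. For measurement, K562 cells (2×10^6 cells/mL) received 10 μM compound for 30 min, and aliquots were heated for 3 min over 48°C-58°C, pooled, and extracted at 4°C in PBS with 0.5% NP-40. Soluble protein, the supernatant after 21,000xg for 90 min, was quantified by TMTpro 16plex LC-MS/MS with equalised channel sums.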
Sequence of UniProt P04049 (P04049 whole entry, looked up): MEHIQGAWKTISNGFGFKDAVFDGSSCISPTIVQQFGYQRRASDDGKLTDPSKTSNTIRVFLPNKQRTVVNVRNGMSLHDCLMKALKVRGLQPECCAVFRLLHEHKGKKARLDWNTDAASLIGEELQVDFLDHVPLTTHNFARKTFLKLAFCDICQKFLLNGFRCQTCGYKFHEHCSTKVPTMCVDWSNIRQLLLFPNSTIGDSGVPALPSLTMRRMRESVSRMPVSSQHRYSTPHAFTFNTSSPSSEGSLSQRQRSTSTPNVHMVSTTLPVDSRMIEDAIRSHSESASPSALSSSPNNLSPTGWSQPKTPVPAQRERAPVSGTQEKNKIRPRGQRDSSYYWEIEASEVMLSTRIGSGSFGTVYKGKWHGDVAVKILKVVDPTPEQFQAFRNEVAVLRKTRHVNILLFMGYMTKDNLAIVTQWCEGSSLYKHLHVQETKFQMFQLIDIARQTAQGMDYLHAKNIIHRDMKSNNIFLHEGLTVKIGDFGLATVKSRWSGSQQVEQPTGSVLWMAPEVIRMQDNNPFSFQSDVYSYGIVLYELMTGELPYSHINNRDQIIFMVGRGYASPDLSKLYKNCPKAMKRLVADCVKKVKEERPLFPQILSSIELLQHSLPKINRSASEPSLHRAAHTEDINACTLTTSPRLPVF
Sequence of UniProt Q92696 (Q92696 whole entry, looked up): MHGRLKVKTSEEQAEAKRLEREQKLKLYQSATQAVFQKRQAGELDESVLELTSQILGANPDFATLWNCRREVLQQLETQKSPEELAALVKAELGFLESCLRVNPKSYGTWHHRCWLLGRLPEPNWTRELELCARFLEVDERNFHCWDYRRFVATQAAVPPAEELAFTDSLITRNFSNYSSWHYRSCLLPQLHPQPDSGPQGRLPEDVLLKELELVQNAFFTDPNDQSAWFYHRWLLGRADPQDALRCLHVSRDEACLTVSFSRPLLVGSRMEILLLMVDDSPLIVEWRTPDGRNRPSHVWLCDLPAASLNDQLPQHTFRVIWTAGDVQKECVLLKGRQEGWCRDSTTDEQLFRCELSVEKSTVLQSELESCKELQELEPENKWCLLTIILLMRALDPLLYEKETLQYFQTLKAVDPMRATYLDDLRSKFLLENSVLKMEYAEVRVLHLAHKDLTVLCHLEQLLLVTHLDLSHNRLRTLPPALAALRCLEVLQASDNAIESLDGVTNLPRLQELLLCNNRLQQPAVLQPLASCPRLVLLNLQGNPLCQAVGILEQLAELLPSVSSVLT
Sequence of UniProt P51812 (P51812 whole entry, looked up): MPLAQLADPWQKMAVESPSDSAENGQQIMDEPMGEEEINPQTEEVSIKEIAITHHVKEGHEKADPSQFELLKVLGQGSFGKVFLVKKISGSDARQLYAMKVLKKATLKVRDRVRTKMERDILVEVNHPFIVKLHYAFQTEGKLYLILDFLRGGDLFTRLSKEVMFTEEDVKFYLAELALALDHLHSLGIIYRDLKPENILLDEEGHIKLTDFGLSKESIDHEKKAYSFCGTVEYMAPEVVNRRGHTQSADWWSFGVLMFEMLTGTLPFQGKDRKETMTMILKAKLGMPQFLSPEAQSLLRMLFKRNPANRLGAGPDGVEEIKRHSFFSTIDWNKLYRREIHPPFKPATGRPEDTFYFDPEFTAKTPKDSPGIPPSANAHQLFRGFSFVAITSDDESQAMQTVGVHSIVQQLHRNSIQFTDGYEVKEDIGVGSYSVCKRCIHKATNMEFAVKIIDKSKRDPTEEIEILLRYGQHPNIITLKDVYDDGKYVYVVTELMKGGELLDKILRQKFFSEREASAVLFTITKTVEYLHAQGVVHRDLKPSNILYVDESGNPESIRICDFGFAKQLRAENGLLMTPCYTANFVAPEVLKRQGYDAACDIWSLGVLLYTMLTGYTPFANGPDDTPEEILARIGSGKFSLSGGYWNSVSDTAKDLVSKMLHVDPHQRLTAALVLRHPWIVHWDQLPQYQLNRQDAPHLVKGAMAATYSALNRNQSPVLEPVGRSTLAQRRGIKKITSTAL
Sequence of UniProt Q96EU6 (Q96EU6 whole entry, looked up): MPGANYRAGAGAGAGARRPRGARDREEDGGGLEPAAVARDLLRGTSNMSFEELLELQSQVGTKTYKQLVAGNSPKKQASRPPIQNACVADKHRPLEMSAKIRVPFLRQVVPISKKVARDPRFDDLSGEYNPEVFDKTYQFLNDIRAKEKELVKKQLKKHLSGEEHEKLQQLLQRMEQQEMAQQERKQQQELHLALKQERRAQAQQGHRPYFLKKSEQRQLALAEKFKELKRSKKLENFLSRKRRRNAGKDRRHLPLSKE
Sequence of UniProt Q06609 (Q06609 whole entry, looked up): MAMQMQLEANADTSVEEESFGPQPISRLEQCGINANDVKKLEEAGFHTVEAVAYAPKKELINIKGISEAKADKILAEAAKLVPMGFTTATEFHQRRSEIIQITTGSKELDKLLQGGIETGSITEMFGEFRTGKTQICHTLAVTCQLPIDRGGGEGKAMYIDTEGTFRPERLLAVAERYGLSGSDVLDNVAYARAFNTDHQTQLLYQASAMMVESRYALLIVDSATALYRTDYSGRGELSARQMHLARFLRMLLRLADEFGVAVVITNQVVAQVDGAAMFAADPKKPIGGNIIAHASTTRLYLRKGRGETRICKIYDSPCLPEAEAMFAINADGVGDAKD
Sequence of UniProt Q8WWV3 (Q8WWV3 whole entry, looked up): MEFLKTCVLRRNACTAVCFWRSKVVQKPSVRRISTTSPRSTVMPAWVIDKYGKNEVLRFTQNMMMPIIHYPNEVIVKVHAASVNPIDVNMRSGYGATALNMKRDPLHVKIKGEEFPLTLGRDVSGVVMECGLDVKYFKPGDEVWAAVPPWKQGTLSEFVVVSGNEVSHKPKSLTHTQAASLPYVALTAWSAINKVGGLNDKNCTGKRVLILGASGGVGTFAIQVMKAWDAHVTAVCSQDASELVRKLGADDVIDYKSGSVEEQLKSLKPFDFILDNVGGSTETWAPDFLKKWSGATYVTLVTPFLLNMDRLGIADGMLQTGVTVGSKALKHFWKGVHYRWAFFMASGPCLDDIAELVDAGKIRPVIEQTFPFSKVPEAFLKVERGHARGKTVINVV
Sequence of UniProt Q8IXJ6 (Q8IXJ6 whole entry, looked up): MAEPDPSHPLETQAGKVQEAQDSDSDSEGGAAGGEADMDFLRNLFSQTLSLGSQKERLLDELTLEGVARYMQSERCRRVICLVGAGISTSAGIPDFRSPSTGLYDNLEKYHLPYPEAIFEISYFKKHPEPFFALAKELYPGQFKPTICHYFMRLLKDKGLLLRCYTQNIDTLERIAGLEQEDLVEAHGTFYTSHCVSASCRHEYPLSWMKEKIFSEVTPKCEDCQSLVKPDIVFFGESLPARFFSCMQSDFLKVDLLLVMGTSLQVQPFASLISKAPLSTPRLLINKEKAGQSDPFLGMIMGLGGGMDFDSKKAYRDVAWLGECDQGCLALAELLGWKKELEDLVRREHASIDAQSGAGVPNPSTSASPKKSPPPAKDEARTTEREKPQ
Sequence of UniProt Q8N5L8 (Q8N5L8 whole entry, looked up): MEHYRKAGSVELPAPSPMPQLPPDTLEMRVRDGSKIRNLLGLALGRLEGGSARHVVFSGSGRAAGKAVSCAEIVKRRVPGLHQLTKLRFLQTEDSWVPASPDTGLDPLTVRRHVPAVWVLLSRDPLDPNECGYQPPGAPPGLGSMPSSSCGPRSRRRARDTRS
Sequence of UniProt P27694 (P27694 whole entry, looked up): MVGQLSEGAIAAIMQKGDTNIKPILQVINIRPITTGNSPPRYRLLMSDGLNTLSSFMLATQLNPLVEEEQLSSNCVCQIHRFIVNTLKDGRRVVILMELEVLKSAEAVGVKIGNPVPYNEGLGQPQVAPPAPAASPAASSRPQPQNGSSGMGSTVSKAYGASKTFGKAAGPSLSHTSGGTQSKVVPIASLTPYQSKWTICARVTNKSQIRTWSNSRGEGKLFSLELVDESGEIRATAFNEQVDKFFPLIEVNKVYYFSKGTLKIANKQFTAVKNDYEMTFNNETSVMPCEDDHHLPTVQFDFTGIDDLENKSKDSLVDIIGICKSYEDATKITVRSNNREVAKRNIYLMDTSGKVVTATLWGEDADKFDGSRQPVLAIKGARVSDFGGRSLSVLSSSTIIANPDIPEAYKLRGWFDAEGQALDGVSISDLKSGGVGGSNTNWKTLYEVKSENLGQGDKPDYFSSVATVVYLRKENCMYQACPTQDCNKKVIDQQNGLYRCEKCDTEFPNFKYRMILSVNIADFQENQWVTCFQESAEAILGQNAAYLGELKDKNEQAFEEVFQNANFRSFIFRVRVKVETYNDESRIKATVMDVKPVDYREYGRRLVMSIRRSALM
Sequence of UniProt Q9BY42 (Q9BY42 whole entry, looked up): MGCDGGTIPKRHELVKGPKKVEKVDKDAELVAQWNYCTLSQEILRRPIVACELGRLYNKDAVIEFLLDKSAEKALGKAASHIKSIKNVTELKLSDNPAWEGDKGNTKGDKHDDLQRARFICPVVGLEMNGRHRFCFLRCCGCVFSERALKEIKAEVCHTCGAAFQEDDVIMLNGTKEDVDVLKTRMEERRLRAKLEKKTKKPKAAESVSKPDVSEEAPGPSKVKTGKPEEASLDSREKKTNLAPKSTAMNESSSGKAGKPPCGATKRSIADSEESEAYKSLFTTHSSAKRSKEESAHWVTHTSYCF
Sequence of UniProt Q8NBN7 (Q8NBN7 whole entry, looked up): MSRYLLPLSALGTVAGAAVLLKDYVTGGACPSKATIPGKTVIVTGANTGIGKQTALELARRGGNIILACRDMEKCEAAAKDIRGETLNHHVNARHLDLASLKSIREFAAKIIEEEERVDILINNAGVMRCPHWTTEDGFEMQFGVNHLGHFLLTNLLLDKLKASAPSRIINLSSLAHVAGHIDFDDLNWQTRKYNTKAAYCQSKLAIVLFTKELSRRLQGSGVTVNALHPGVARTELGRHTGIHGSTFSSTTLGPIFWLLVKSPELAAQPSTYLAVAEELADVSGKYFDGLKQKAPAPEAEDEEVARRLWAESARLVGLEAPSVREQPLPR
Sequence of UniProt Q9Y3L5 (Q9Y3L5 whole entry, looked up): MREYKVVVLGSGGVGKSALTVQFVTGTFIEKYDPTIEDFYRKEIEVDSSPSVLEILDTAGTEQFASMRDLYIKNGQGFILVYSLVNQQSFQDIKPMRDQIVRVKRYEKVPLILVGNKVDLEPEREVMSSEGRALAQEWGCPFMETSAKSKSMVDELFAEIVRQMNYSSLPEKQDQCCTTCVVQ
For RABGGTA (UniProt Q92696), the log2 fold change was -0.013 (inactive). RCOR3 isoform 3 (UniProt Q9P2K3) was tested, and the log2 fold change was -0.088 (inactive). For ROR2 (UniProt Q01974), the log2 fold change was -0.025 (inactive). For RBM39 (UniProt Q14498), the log2 fold change was -0.125 (inactive). For RDH13 (UniProt Q8NBN7), the log2 fold change was -0.009 (inactive). With RPS3 (UniProt P23396) the log2 fold change was 0.063 (inactive). In the case of SEMG2 (UniProt Q02383), the log2 fold change is reported as -0.048 (inactive). RRP36 (UniProt Q96EU6) was tested, and the log2 fold change was 0.118 (inactive). With SLC12A5 (UniProt Q9H2X9) the log2 fold change was -0.081 (inactive). With RTF2 (UniProt Q9BY42) the log2 fold change was -0.069 (inactive). For RCN3 (UniProt Q96D15), the log2 fold change was -0.156 (inactive). With RPP25L (UniProt Q8N5L8) the log2 fold change was 0.066 (inactive). With REL (UniProt Q04864) the log2 fold change was 0.054 (inactive). For SF3B5 (UniProt Q9BWJ5), the log2 fold change was 0.021 (inactive). In the case of RTN4IP1 (UniProt Q8WWV3), the log2 fold change is reported as -0.003 (inactive). For RPS3 (UniProt E9PJN9), the log2 fold change was 0.2 (inactive). For RETSAT (UniProt Q6NUM9), the log2 fold change was -0.006 (inactive). In the case of RPS25 (UniProt P62851), the log2 fold change is reported as 0.075 (inactive). With SDC3 (UniProt O75056) the log2 fold change was -0.853 (active). In the case of RBMY1E (UniProt A6NEQ0), the log2 fold change is reported as -0.057 (inactive). For RPS27A (UniProt P62979), the log2 fold change was 0.222 (inactive). RAD51 (UniProt Q06609) was tested, and the log2 fold change was -0.127 (inactive). For SIRT2 (UniProt Q8IXJ6), the log2 fold change was -0.047 (inactive). In the case of SDHAF4 (UniProt Q5VUM1), the log2 fold change is reported as -0.018 (inactive). In the case of RSPRY1 (UniProt Q96DX4), the log2 fold change is reported as -0.023 (inactive). In the case of SCO2 (UniProt O43819), the log2 fold change is reported as -0.118 (inactive). With RPA1 (UniProt P27694) the log2 fold change was -0.024 (inactive). In the case of RAF1 isoform 2 (UniProt P04049), the log2 fold change is reported as -0.007 (inactive). With RAP1GDS1 isoform 5 (UniProt P52306) the log2 fold change was -0.025 (inactive). For RFC3 (UniProt P40938), the log2 fold change was -0.037 (inactive). With SLC1A3 (UniProt P43003) the log2 fold change was 0.028 (inactive). For RPS6KA3 (UniProt P51812), the log2 fold change was 0.037 (inactive). With S100A10 (UniProt P60903) the log2 fold change was -0.102 (inactive). With RPS18 (UniProt P62269) the log2 fold change was 0.094 (inactive). For RB1 (UniProt P06400), the log2 fold change was 0.037 (inactive). For RPL38 (UniProt P63173), the log2 fold change was -0.014 (inactive). With RAP2C (UniProt Q9Y3L5) the log2 fold change was 0.017 (inactive).

— the supplement of paper PMC10849652
